From PubChem BioAssay
SMARCA2 act: SMARCA2 function activation, primary screen. activation, % at 9.1 µM. AID 652017. 370,000 compounds, 1% hits. MG213 cells, MMTV-luciferase reporter, dexamethasone, overnight; in the data active means activation above about 7.8%;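 further: 0% = vehicle wells and 100% = reference activator wells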
ALR H2O2 inh: inhibitors of human sulfhydryl oxidase ALR | purified ALR, DTT oxidation, H2O2 HRP-luminol luminescence | 290,000 compounds, 3.8% hits | P55789 | AID 485317 | inhibition, % (no concentration beside the values);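 active means mean replicate inhibition above about 79%, with every replicate also reaching it, limit read from the data; inconclusive means only one of the two criteria met; inactive means mean below limit and not every replicate reaching it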
Target sequence (P55789 whole entry, looked up): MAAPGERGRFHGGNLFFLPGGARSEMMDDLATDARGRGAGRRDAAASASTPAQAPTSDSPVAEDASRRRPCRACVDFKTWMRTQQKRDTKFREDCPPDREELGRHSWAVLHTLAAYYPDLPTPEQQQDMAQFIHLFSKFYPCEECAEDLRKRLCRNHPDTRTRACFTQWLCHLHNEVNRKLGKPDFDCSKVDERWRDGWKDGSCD
PfM18AAP inh: PfM18AAP enzyme inhibition; recombinant PfM18AAP, H-Glu-NHMec fluorogenic cleavage; inhibition, % at 7.35 µM; 290,000 compounds, 1.2% hits;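 active means inhibition above the campaign mean inhibition over all tested compounds plus 3 SD, cut at about 28% in these data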;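 further: 0% = plate median of test compound wells and 100% = 2 mM ZnCl2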
Granule exo inh: blocks lytic granule exocytosis. TALL-104 LAMP-1 surface exposure, flow cytometry; cells stimulated with thapsigargin and PMA. inhibition, % at 10 µM. 360,000 compounds, 0.66% hits;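 active means inhibition above about 55%, limit read from the data; inconclusive means no clear call, values can overlap the other calls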
JMJD2C inh: human JMJD2C demethylase inhibition | GST-JMJD2C(1-420) H3K9me3 demethylation, DELFIA europium | inhibition, % at 2.35 µM | AID 2099 | Q9H3R0 | 330,000 compounds, 0.069% hits;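 active means more than half of a compound's replicate wells show inhibition beyond 50%, single wells judged on their own value; inconclusive means some, but no more than half, of replicates pass 50% inhibition; inactive means no replicate passes 50% inhibition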;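 further: signal counts dimethyl H3K9 product captured on neutravidin plate; 0% = median of DMSO wells and 100% = 0.3 times that DMSO median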
Target sequence (Q9H3R0 1-420 limits assumed): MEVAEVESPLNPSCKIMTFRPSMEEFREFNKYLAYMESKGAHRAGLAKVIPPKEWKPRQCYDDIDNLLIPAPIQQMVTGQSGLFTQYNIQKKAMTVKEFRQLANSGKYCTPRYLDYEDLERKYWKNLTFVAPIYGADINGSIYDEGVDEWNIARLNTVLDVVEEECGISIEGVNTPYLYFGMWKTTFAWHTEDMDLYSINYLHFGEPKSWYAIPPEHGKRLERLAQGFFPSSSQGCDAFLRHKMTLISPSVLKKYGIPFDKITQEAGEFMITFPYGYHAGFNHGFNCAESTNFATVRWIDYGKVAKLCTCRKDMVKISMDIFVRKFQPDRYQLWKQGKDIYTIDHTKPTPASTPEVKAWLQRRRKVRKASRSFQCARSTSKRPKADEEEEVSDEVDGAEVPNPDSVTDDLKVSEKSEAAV
beta cell repl: inducers of beta-cell replication in MIN6 cells; MIN6 cells proliferation, ATPlite luminescence, 48 h; cells starved in 0.2% serum; 100% = growth in 10% serum; proliferation, % at 10 µM; 330,000 compounds, 0.29% hits; AID 2380;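 active means compounds whose signal lies at least 3.5 SD above the mean of all wells on their plate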;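 further: 0% = DMSO-treated cells in low-serum medium and 100% = 10% serum control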
The depositor's hits bear a star; ? = inconclusive; nt = no result shown. Compounds with a hit are over-represented: about 5.4% of the library has one in this group of screens.

SMILES	SMARCA2 act	ALR H2O2 inh	PfM18AAP inh	Granule exo inh	JMJD2C inh	beta cell repl
CCN1C(=O)CC(N2CCC(Nc3ccc(OC)cc3)CC2)C1=O (configuration not stated)	-0.6	98.3*	7.1	-1.0	nt	-0.3
CC(=O)N1CCN(c2ccc(N)cc2)CC1	-1.1	98.5*	nt	-1.0	-0.9	-3.8
Cc1cc2[nH]c(=O)c(=O)[nH]c2cc1S(=O)(=O)N1CCC(C)CC1	-1.6	-6.3	-0.1	-5.3	-3.1	-2.6
COc1cc(C2CC(c3ccccc3)=NN2c2ccccc2)ccc1OCC(=O)O (configuration not stated)	-4.1	98.8*	1.5	1.3	15.8	-2.5
O=[N+]([O-])c1ccc(C2CC(c3ccccc3)=Nc3ccccc3S2)cc1 (configuration not stated)	-1.2	23.8	31.8*	11.2	-8.2	-7.0
CCOC(=O)C1=NOC(C(C)=O)(C(=O)NC2CCCC2)C1 (configuration not stated)	6.3	nt	nt	nt	nt	nt
COc1ccc(NC(=S)NN(C)C(=S)Nc2ccc(OC)cc2)cc1	2.2	99.1*	10.1	-4.6	5.9	-0.2
CCOC(=O)N1CCN(C(=O)CS(=O)Cc2nc(-c3ccc(C)cc3)oc2C)CC1 (configuration not stated)	3.8	nt	-7.1	5.5	-5.1	1.6
COc1cccc(CNc2ccc3[nH]c(=O)[nH]c3c2)c1OCc1ccccc1	nt	99.1*	-43.7	0.8	1.8	-2.3
Cc1ccc2occ(/C=N/O)c(=O)c2c1	0.8	nt	2.0	-1.2	5.6	-2.9
O=C1NCCC/C1=N/Nc1cc(F)ccc1F	1.6	nt	0.0	-2.4	-7.1	-2.5
COc1ccc(-c2nnc(SCC(=O)Nc3ccc4cn[nH]c4c3)n2Cc2ccco2)cc1	-0.4	nt	nt	nt	nt	nt
O=S(=O)(/C=C/c1ccccc1)Nc1ccc(F)cc1	-0.2	-1.6	1.8	0.2	-9.6	-2.8
COC(=O)c1sc(NC(=O)c2ccc(Cn3cc(Cl)cn3)o2)c(C#N)c1C	-3.7	88.5*	-5.3	3.0	8.5	-2.5
CC(=O)CC[C@@H]1CC[C@]2(CCCN(C(=O)c3ccco3)C2)O1	-2.3	nt	nt	nt	nt	nt
COC1=C[C@H](C(=O)NC2CCN(Cc3ccccc3)CC2)C(C)C(c2ccccc2)CC1=O (some centres not stated)	-2.0	nt	nt	nt	nt	nt
Cc1cc(Cl)ccc1NNC(N)=S	-0.5	63.5	-31.2	62.1*	1.9	-3.8
CC(C)[C@H]1/C(=C/C2CC2)N2C(=O)C[C@@H](c3ccccc3)N=C2N1Cc1ccc2c(c1)OCO2	-3.0	nt	nt	nt	nt	nt
O=C(c1cc(Cl)ccc1F)N1CCCC(Nc2ccc3c(c2)OCCO3)C1 (configuration not stated)	-1.9	97.1*	-1.7	-1.5	-8.4	1.9
c1ccc(N2CCN(c3ccccc3)C2c2cccnc2)cc1	-0.2	nt	-6.4	-1.2	3.7	-1.1
Oc1ccc(Br)cc1-c1nc2cnccn2c1NC1CCCCC1	-2.3	92.1*	4.5	-1.3	-13.8	-4.2
Cc1ccc(C(=O)c2ccc(C)cc2)cc1	1.5	nt	0.0	-1.7	10.4	-3.2
Cc1cc(C(=O)Nc2nnc(-c3ccccc3)s2)no1	3.9	93.3*	-6.1	1.1	-9.7	-2.0
O=C(NCc1cccnc1)c1sc2cc(Cl)ccc2c1Cl	-3.5	9.7	0.4	-0.3	5.3	-3.5
O=C(C1CCCN(Cc2ccc(Br)cc2)C1)N1CCCCC1 (configuration not stated)	-4.1	89.5*	-10.2	11.2	0.1	2.9
SMILES	SMARCA2 act	ALR H2O2 inh	PfM18AAP inh	Granule exo inh	JMJD2C inh	beta cell repl
N/C(=N\NS(=O)(=O)c1ccccc1Cl)c1ccccn1	-1.8	82.8*	nt	-3.9	1.0	-2.3
C[C@@H]1O[C@@H](OC[C@H]2O[C@@H](Oc3cc(O)c4c(=O)cc(-c5ccc(O)c(O)c5)oc4c3)[C@H](O)[C@@H](O)[C@@H]2O)[C@H](O)[C@H](O)[C@H]1O	nt	98.9*	nt	-1.1	99.6*	-0.4
COc1ccc([C@H]2C[C@@H](O)[C@H](n3cc(C4CC4)nn3)CN2C(=O)C2CCCCC2)cc1	3.4	nt	nt	1.1	nt	nt
CC1(C)C2(C#N)C(N)=NC3(OCCO3)C12C#N (configuration not stated)	0.3	99.8*	-6.3	-3.2	6.6	-2.9
Cc1ccc(Nc2cc(C)nn2-c2nc(C)cc(=O)[nH]2)cc1	nt	91.8*	-4.7	2.3	1.0	-3.6
COc1ccc(NC(=O)c2cc(-c3ccc(C)o3)nc3ccccc23)cc1OC	4.4	-8.8	-46.2	63.7*	nt	-3.2
Cc1ccc(NC(=O)CSc2nc(=O)n(CCCN3CCOCC3)c3c2CCCC3)cc1F	-3.8	97.5*	nt	-7.1	1.2	3.0
CC(C)(C)C(=O)NC1=NCCS1	-0.8	100.2*	-3.4	-1.2	8.0	-1.5
CC(C)c1ccc(NC2CCCN(C(=O)c3ccoc3)C2)cc1 (configuration not stated)	-0.5	98.7*	8.4	-0.8	7.1	-5.0
COc1cccc(C2NC(CC(C)C)(C(=O)O)C3C(=O)N(Cc4ccccc4)C(=O)C23)c1O (configuration not stated)	-0.1	47.9	2.0	0.1	-17.6	-0.9
Cc1ccc(C(=O)n2ccc3ccc(-c4ccc5ccn(Cc6ccccc6)c5c4)cc32)cc1	-2.5	nt	nt	nt	nt	nt
CC1=Nc2cccc3cccc(c23)N1C	-2.9	99.1*	12.1	-3.8	-4.7	-0.2
CC(C)(C)c1cc(-c2n[nH]c(=S)n2-c2ccc(Cl)cc2)n[nH]1	-2.6	93.4*	-1.4	11.8	12.4	1.4
COc1ccc(-n2nc(C)cc2Nc2ccccc2C(=O)O)cc1	-3.8	99.2*	-1.4	2.0	-75.9	-3.7
O=S1(=O)c2c(cccc2N2CC[C@H](O)C2)OCCCN1C1CC1	0.1	nt	nt	nt	nt	nt
CC(=O)N1CCN(C(=O)c2ccc(C)c(S(=O)(=O)N3CCCCC3)c2)CC1	3.0	nt	nt	7.2	-6.5	-5.1
CCOC(=O)[C@]12CCCC=C1N(Cc1ccc(OC)cc1)C(=O)[C@@H]2CC(=O)N1CCC(c2ccccc2)CC1	-5.4	nt	nt	nt	nt	nt
COCCNc1nc(-c2ccccc2CO)c2sc(-c3ccccc3)cc2n1	nt	nt	nt	25.6	nt	nt
C=CCn1c(SCC(=O)c2ccc(F)cc2)nnc1-c1ccc(F)cc1	-5.1	nt	nt	nt	nt	nt
Cc1ccc(NC(=O)c2cccc(C(=O)Nc3ccc(C)cc3C(=O)O)c2)c(C(=O)O)c1	-3.5	98.6*	-4.4	-3.6	-6.2	-3.5
CCC(=O)Nc1nnc(C(C)(C)C)s1	-4.2	98.2*	1.7	-0.4	91.5	-1.1
Cc1ccc(S(=O)(=O)/N=C(/NC(=S)Nc2ccccc2)c2ccccc2)cc1	1.8	-1.6	-10.2	4.9	?	-0.9
CC1(C)CC(NC(=O)c2ccccc2)CC(C)(C)N1	0.9	nt	-1.4	-0.7	7.0	-1.2
Cc1ccc(NC2=Nc3ccccc3N3C2=Nc2c(c(C)nn2-c2ccccc2)C3c2ccc(O)c(O)c2)cc1 (configuration not stated)	-1.8	nt	10.9	11.1	nt	nt
COc1cc(CNn2c(C)n[nH]c2=S)cc(Cl)c1OCc1ccc(F)cc1	-1.1	-6.3	-7.8	2.7	-2.0	-1.3
SMILES	SMARCA2 act	ALR H2O2 inh	PfM18AAP inh	Granule exo inh	JMJD2C inh	beta cell repl
CC(=O)C1C(=O)c2c(cccc2[N+](=O)[O-])C1=Nc1ccc(S(N)(=O)=O)cc1 (configuration not stated)	-1.7	-2.0	30.8*	-0.9	16.9	-3.9
COc1cc(OC)cc(C(=O)Nc2cc(C)nn2-c2ccccc2)c1	-0.9	nt	8.0	-6.3	-5.8	0.0
CCN(CCNC(=O)C1CCCN(S(=O)(=O)c2cnc[nH]2)C1)c1ccccc1 (configuration not stated)	0.1	97.8*	8.2	0.7	-18.3	-2.4
COCCNC(=O)COc1ccc(Oc2ccccc2)cc1	1.6	15.3	4.3	-2.1	-14.2	-1.1
Cc1ccc(C(=O)N2CCN(c3ccccc3O)CC2)cc1S(=O)(=O)N1CCCCC1	0.0	97.6*	nt	16.8	-8.7	-0.6
O=C(NCCCN1CCOCC1)c1ccc2c(c1)N(Cc1ccc(F)cc1)CCS2	3.4	98.9*	6.4	2.9	3.3	-0.7
